# Screening results (PubChem BioAssay)
# aSyn rescue – inhibitors of alpha-synuclein toxicity in yeast | AID 652106 | 0.14% of 370,000 active | Potency, µM (doses to about 46.1 µM), for inactives: at the top dose growth rescue (activation), usual class: activators | Yeast expressing alpha-synuclein, growth rescue, BacTiter-Glo, 24 h; further: % of control where 0% means no effect; nearly all actives have a fitted effect of over 65% in size
#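 Readout is rescue of growth in alpha-synuclein-expressing yeast, so inhibitors of toxicity appear as activators. Growth after 24 hr at 30 deg C in galactose medium is quantified by luminescence.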
# TDP-43 yeast inh – TDP-43 toxicity inhibition in yeast; TDP-43 expressing yeast growth rescue, BacTiter-Glo, 24 h; Potency, µM (top dose mostly 46.1 µM), without a hit: at the highest dose growth rescue (activation), most hits filed as activators; 1.8% of 410,000 active; further: % of control where 0% means no effect; nearly all actives have a fitted effect of over 50% in size
#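 Cell-based yeast growth screen: TDP-43 expression induced in galactose, inoculum OD600=0.02 after raffinose pregrowth to mid-log. Read-out BacTiter-Glo luminescence at 24 hr, 30 deg C; inhibition of toxicity seen as signal increase.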
# FUS yeast rescue – suppressors of FUS proteinopathy in yeast | S. cerevisiae FUS-expressing, growth rescue, OD600, 24 h | Potency, µM (doses to about 76.6 µM), actives largely listed as activators | 0.24% of 390,000 active | AID 1347120;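 further: plate controls were DMSO vehicle for no effect and reference control for full effect; nearly all actives have a fitted effect of over 55% in size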
#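 S. cerevisiae expressing FUS from galactose induction served as the toxicity model. Growth after 24hr at 30C, read as absorbance at 600 nm, indicates suppression of toxicity; compounds dosed at several concentrations.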
# Abeta yeast res – restores growth of yeast expressing A-beta42 peptide; yeast expressing A-beta42, growth rescue, OD600, 48 h; response scale: 0% DMSO, 100% iron-clioquinol control; Potency, µM (titrated, usually from 46.1 µM), actives largely listed as activators; 0.063% of 410,000 active; AID 1347071; further: nearly all actives have a fitted effect of over 55% in size
#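 Yeast growth medium received pinned compounds, then yeast cells expressing toxic A-beta were added; plates incubated at 30 C for 48 hr. Growth read as absorbance at 600 nm, normalized to DMSO and equimolar FeCl3 plus clioquinol controls.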
# * hit, by the source's call; i = inactive; ? = inconclusive; nt = not tested or not shown; [ ] = remark or other dose. A selection: hits, their analogues and other compounds. The true share with any hit is near 2.1%. The call rests on the fitted dose curve; in most records, active means well fitted curve in the direction sought with a large enough effect; inconclusive means small, poorly fitted or top-dose-only effect, or another doubt; inactive means no such curve, though single readings can be large; an effect the other way counts as inactive or inconclusive. Potency means the concentration at half of the fitted maximal effect.
SMILES,aSyn rescue,TDP-43 yeast inh,FUS yeast rescue,Abeta yeast res
O=CNc1cc(-c2cccc(F)c2)cn2c(-c3ccc(F)cc3)cnc12,-7%,18µM*,i,i
CCn1cc2nc(SCC(=O)Nc3ccc(C)cc3C)n(Cc3ccc(C)cc3)c(=O)c2n1,nt,?,i,i
CC(C)(C)OC(=O)NCCCC[C@H](NC(=O)c1nc[nH]c1C(=O)N[C@@H](CCCCNC(=O)OC(C)(C)C)C(=O)OC(C)(C)C)C(=O)OC(C)(C)C,3%,20%,?,i
Fc1ccccc1Cn1cc(C(=S)N2CCOCC2)c2ccccc21,20µM*,?,i,?
Cn1cc(S(=O)(=O)N2CCCCCC2)cc1C(=O)Nc1ccccc1F,nt,?,i,i
O=[N+]([O-])c1nn(-c2ccccc2)n(O)c1=NCCc1ccccc1,2%,7.1µM*,nt,i
NNC(=O)c1cc2ccccc2[nH]1,-15%,nt,i,i
CC1CCN(S(=O)(=O)c2ccc3c(c2)oc(=O)n3CC(=O)NC(C)c2ccccc2)CC1 (stereo not given),nt,-15%,i,i
O=C(c1ccc(S(=O)(=O)Cc2ccccc2F)c([N+](=O)[O-])c1)N1CCCCCC1,17%,6%,i,i
Brc1ccc(Oc2nnnn2-c2ccccc2)cc1,-1%,16µM*,i,i
Oc1sc(C=Nc2ccc(F)cc2)c2ccccc12,0%,0.63µM*,i,i
Cc1ccc2oc(=O)c3cc(C(=O)NCCCOC(C)C)sc3c2c1,nt,11%,i,i
c1ccc(OCc2nnnn2-c2ccccc2)cc1,-7%,13%,i,i
N#C/C(=C\c1cccs1)Sc1nc2ccccc2s1,-6%,?,nt,i
CNc1ccc(C=C2c3ccccc3-c3ccccc32)cc1,-19%,nt,nt,nt
O=C(C[n+]1csc2ccccc21)c1ccc(I)cc1,4%,nt,nt,nt
CCC(C(=O)Nc1cc(F)ccc1F)n1nc(-c2cc(C)ccc2C)ccc1=O (stereo not given),nt,22µM*,i,i
CC(=O)N1CCCC1c1nc2ccccc2n1Cc1ccccc1Cl (stereo not given),nt,10%,i,i
Cc1cc(=O)n2nc(N(C)CC(=O)NCc3ccc(Cl)cc3)sc2n1,nt,0%,i,i
O=C(CSc1nnc(-c2ccccn2)n1-c1ccc(Cl)cc1)Nc1ccc2c(c1)OCCO2,nt,nt,i,nt
Cc1nn2c(-c3ccco3)nnc2c2ccccc12,nt,8.9µM*,i,i
Cc1ccc(N=Nc2ccc(O)c(/C=N\NC(=O)c3ccc(N)cc3)c2)cc1C,-1%,-19%,1.1µM*,i
CC1(C(=O)NS(=O)(=O)c2cccc(C#N)c2)CCN1C(=O)C1(c2ccc(Cl)cc2)CCC1 (stereo not given),28µM*,8%,i,i
O=C(O)c1cc2[nH]c3c(c2cc1Cl)CCCC3,20µM*,nt,i,i
CCOc1ccccc1NC(=O)C1CCCC1,0%,0%,i,i
SMILES,aSyn rescue,TDP-43 yeast inh,FUS yeast rescue,Abeta yeast res
O=C(Cn1cnc([N+](=O)[O-])c1)c1ccc(Cl)cc1,0%,16µM*,i,i
Cc1ccc(-c2nc3cc(Cl)ccc3o2)cc1NC(=O)COc1ccccc1C,-6%,nt,nt,nt
COc1ccc2c(c1)OC[C@H]1[C@H]2N2C(=O)c3cc(Cl)ccc3NC(=O)[C@@]2(C)[C@H]1c1ccccc1,23%,4.5µM*,i,i
CC(=O)Nc1ncnc2c1c(-c1ccc(Cl)cc1)nn2C(C)(C)C,3.5µM*,9%,i,i
Cc1ccc2oc(=O)n(CCNC(=O)Nc3ccccc3Cl)c2c1,nt,8%,i,i
COCCCN1C(=O)c2[nH]nc(-c3cc(C)cc(C)c3O)c2C1c1ccc(O)c(OC)c1 (stereo not given),1%,8%,40µM*,i
O=C(C1CCN(S(=O)(=O)c2ccccc2F)CC1)N1CCc2ccccc21,15%,13µM*,i,i
CCOc1ccccc1NC(C)C(=O)Nc1cc(C(F)(F)F)ccc1N1CCOCC1 (stereo not given),13%,13µM*,nt,i
COc1ccc(Cl)cc1NC(=O)COC(=O)Cc1cccs1,7%,10µM*,i,i
O=C(O)C1C2CCC(CC2)C1C(=O)N1CCN(Cc2ccc(F)cc2)CC1 (stereo not given),5%,20µM*,i,i
Cc1ccc(C)c(Sc2ccc(NC(=O)CCl)cc2)c1,17%,8.9µM*,i,i
Cc1ccc(S(=O)(=O)N2CCN(Cc3cc(Br)ccc3O)CC2)cc1,nt,14%,i,i
COc1ccc(-c2nc3scc(CCNS(=O)(=O)c4ccccc4F)n3n2)cc1,nt,22µM*,i,i
Cc1ccc(C(=O)CSc2nnc3c4ccccc4nc(C(C)(C)C)n23)cc1,-1%,-14%,i,i
CCOc1ccc(OC(=O)c2cccnc2)cc1,0%,16µM*,i,i
CCc1ccc(S(=O)(=O)c2c(C(=O)c3ccccc3)cnc3ccc(CC)cc23)cc1,nt,0%,i,i
O=C1C=C(c2cccc(Br)c2)C[C@@H](c2ccc(Cl)cc2)C1,8%,0%,i,i
COc1ccc(C2(C)NC(=O)N(Cc3cc(Cl)cc4c3OCOC4)C2=O)cc1OC (stereo not given),-6%,-7%,35µM*,i
CCC(=O)Nc1nc2ccccc2n1CCN1CCOCC1,3%,-1%,i,i
CC(=O)N1c2nc(C(C)C)nn2C2(CCCCC2)[C@@H]2CCCC[C@@H]21,nt,6%,i,i
Cc1ccc(Cc2nc3ccccc3nc2SCC(=O)N2CCCCC2C)cc1 (stereo not given),nt,35µM*,?,i
CCCCCOc1ccc(NC(=O)Cn2c(-c3cncs3)nc3ccccc32)cc1,nt,17%,i,i
Cc1ccc(CSc2ncnc3c2cnn3Cc2ccccc2)cc1,-2%,-7%,i,i
COc1ccc(CN2C(=O)[C@@H]3C(c4ccccc4Cl)=NO[C@@H]3C2=O)cc1,-5%,?,i,i
CCCOc1ccc(C(=O)NNC(=S)NC(=O)c2ccco2)cc1,-28%,6.3µM*,i,i
SMILES,aSyn rescue,TDP-43 yeast inh,FUS yeast rescue,Abeta yeast res
CCN(C(=O)[C@H]1CC(=O)O[C@@H]1c1ccccc1)c1ccccc1,nt,nt,i,nt
CC1(c2cc([N+](=O)[O-])cc([N+](=O)[O-])c2)CC(C)(C)N(C(=O)c2ccccc2)c2ccccc21 (stereo not given),-15%,25µM*,i,i
COC(=O)[C@]12C[C@H](CC(=O)NCC3CCCCC3)C(=O)N(CCc3ccc(OC)c(OC)c3)C1=C[C@H](COCc1ccccc1)O[C@@H]2C,nt,nt,10µM*,nt
CC(C)(C)C(=O)NC(=S)Nc1ccc(C(F)(F)F)cc1,0%,20%,i,13µM*
Cc1ccc(NC(=S)c2ccncc2)cc1,2%,19%,i,nt
Cc1ccc(Nc2c3c(nc4nc(-c5cccs5)nn24)CCCC3)cc1F,nt,23%,i,i
CC(C)(C)SCCNC(=O)COc1ccc(Cl)cc1,23%,1%,i,i
Cc1ccc(SCC(=O)NC(=O)c2ccccc2Br)c(C)c1,15%,13µM*,nt,i
